Inconclusive results are not listed. Activity calls are given as the source filed them. How the source made its calls, unless noted: active means hit-call score of the fitted dose curve at least 0.9, where 1 is the maximum; inconclusive means response in the unintended direction; inactive means score below 0.9.

Chain of Luciferin 4-monooxygenase (Photinus pyralis) (P08659 whole entry, looked up): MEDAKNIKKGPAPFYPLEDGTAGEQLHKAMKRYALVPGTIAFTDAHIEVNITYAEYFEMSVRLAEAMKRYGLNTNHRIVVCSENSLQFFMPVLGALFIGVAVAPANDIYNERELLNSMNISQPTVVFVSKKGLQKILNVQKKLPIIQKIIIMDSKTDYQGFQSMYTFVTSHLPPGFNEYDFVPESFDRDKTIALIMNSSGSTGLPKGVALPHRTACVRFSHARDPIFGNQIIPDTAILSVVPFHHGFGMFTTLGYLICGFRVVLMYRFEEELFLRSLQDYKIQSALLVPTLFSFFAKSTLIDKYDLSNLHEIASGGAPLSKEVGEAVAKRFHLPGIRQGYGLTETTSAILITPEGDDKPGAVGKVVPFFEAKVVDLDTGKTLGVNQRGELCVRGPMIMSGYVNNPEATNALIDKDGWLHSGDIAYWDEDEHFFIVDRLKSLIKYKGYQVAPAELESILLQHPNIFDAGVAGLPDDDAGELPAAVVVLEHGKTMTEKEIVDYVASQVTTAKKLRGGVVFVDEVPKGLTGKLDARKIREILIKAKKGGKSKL

Tested on in the first assay: not listed separately
Nature of the assay: STM_H9_OrnCyssISnorm_ratio: Stemina devTOX quickPredict H9 human embryonic stem cell (hESC)-based Assay for Ornithine (ORN):Cystine (CYSS) Ratio (AID 2283714). An outline of the steps: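 Steps: H9 hESCs in pluripotent state dosed 72h, medium plus compound renewed every 24h; conditioned medium from the final 24h deproteinized in 40% acetonitrile; ORN and CYSS quantified by UPLC-HRMS with C13 spike-ins; ratio relative to vehicle.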
One may read the AC50 as the midpoint of the concentration-response curve, whichever way the signal moves. `CCOC(=O)c1ccc(C2CCC(NC[C@H](O)COc3ccc(O)c(NS(C)(=O)=O)c3)CC2)cc1` (stereo partly drawn): the AC50 was 1.42 µM (active).

Take `NC(=O)NO`: the half-maximal activity concentration (AC50) is 392 µM (active).

Regarding `CNCc1ccc(NC(=O)c2c[nH]c3c2C(=O)CCC3)cc1`, the outcome was inactive.

`CC(C)CC(C)(O)C#CC(C)(O)CC(C)C` (stereo not drawn): the concentration at half-maximal activity (AC50) was 63.2 µM (active).

As to `Cn1cnc([N+](=O)[O-])c1Sc1ncnc2nc[nH]c12`, the concentration at half-maximal activity (AC50) was 3.28 µM (active).

As for `CN(C)c1ccc(N=NS(=O)(=O)O)cc1`, the AC50 is 20.5 µM (active).

With `CCN(C(=O)c1cc(C)cc(OC[C@H](C)Nc2ccncc2)c1)C(C)C`, the concentration at half-maximal activity (AC50) was 7 µM (active).

Consider `O=c1n(CC2CO2)c(=O)n(CC2CO2)c(=O)n1CC1CO1` (stereo not drawn), for which the AC50 was 0.295 µM (active).

As to `CC[C@H]1CC[C@H](NCc2cc3c(cc2OC)[C@H]2C[C@H]2C(=O)N3C)[C@H](c2ccccc2)N1`, the AC50 was 8.66 µM (active).

Read-out in the next assay: not listed separately
Briefly: CEETOX_H295R_MTT_cell_viability: Viability Assessment in the CeeTox HT-H295R MTT Assay (AID 2283718; active means hit-call score of the fitted dose curve at least 0.9, where 1 is the maximum; inactive means score below 0.9;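 on AC50: curve fitted both ways so AC50 may mark viability loss or gain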). The method, boiled down: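 MTT reduction (0.5 mg/ml, 4 h at 37 C; absorbance at 570 and 650 nm) gave viability as background-corrected percent change versus controls. H295R cells had 48 h forskolin (10 uM) prestimulation, then 48 h chemical exposure at 0.1% DMSO.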
Turning to `CCOC(=O)c1ccc(C2CCC(NC[C@H](O)COc3ccc(O)c(NS(C)(=O)=O)c3)CC2)cc1` (stereo partly drawn), the molecule was classed as inactive.

For `Cc1ccc(O)cc1`, the result was inactive.

Turning to `CCCCCCCCCCCCCCCO`, the AC50 is 0.0667 µM (active).

With `CC(C)CC(C)(O)C#CC(C)(O)CC(C)C` (stereo not drawn), the molecule was called inactive.

As to `C[C@](N)(Cc1ccc(O)c(O)c1)C(=O)O`, the result was inactive.

For `CC(C)=CCC/C(C)=C\CO`, the call was inactive.

Take `CCCCC(CC)COC(=O)c1ccc(C(=O)OCC(CC)CCCC)cc1` (stereo not drawn): the molecule was classed as inactive.

In the case of `CNS(=O)(=O)c1cc(C(=O)N2CCC(CCN3C4CCC3CC(n3c(C)nc5ccccc53)C4)(c3cccc(F)c3)CC2)c(Cl)cc1F` (stereo not drawn), the call was inactive.

Consider `CC(C)(O)c1coc(S(=O)(=O)NC(=O)Nc2c3c(cc4c2CCC4)CCC3)c1`, for which the outcome was inactive.

Take `CCCCCCCCO`: the molecule was classed as inactive.

Consider `CC[C@H]1CC[C@H](NCc2cc3c(cc2OC)[C@H]2C[C@H]2C(=O)N3C)[C@H](c2ccccc2)N1`, for which the outcome was inactive.

Tested on in another assay: not listed separately
Nature of the assay: Tanguay_ZF_120hpf_ActivityScore_legacy: (Legacy) Oregon State University Tanguay Lab 120 Hour Post-fertilization zebrafish Assay Score for Activity (AID 2283742).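 On AC50: dechorionated Tropical 5D wild-type zebrafish embryos held singly per well; static exposure from 6 hpf until 120 hpf at 28 °C.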 The method, boiled down: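 Embryos are staged, enzymatically dechorionated at 4 hpf, placed individually at 6 hpf, then held in test chemical (0.64% DMSO) at 28C until 120 hpf. Mortality and malformations are scored by brightfield, with non-mortality endpoints skipped for dead embryos.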
As for `CCOC(=O)c1ccc(C2CCC(NC[C@H](O)COc3ccc(O)c(NS(C)(=O)=O)c3)CC2)cc1` (stereo partly drawn), the molecule was classed as inactive.

As to `NC(=O)NO`, the result was inactive.

For the molecule `Cc1ccc(O)cc1`, the call was inactive.

On to `Cn1c(=O)c2c(ncn2C)n(C)c1=O`, for which the outcome was inactive.

Turning to `O=C(CCCCCCCCc1cccnc1)N1CCC(C=C(c2ccccc2)c2ccccc2)CC1`, the call was inactive.

In the case of `Cc1[nH]cnc1C[C@H]1CCc2c(C)c3ccccc3n2C1=O`, the result was inactive.

Consider `CCCCCCCCCCCCCCCO`, for which the result was inactive.

For `CCOC(=O)COc1ccc2c(c1)CC(NCC(O)c1cccc(Cl)c1)CC2` (stereo not drawn), the AC50 was 30 µM (active).

Regarding `CC(=O)OCCC(C)C`, the molecule was classed as inactive.

Turning to `CCCCCCc1ccc(O)cc1O`, the concentration at half-maximal activity (AC50) was 43.8 µM (active).

As for `CNCc1ccc(NC(=O)c2c[nH]c3c2C(=O)CCC3)cc1`, the molecule was called inactive.

As for `CC(C)CC(C)(O)C#CC(C)(O)CC(C)C` (stereo not drawn), the result was inactive.

In the case of `O=C(OC[C@H]1O[C@@H](OC(=O)c2cc(O)c(O)c(OC(=O)c3cc(O)c(O)c(O)c3)c2)[C@H](OC(=O)c2cc(O)c(O)c(OC(=O)c3cc(O)c(O)c(O)c3)c2)[C@@H](OC(=O)c2cc(O)c(O)c(OC(=O)c3cc(O)c(O)c(O)c3)c2)[C@@H]1OC(=O)c1cc(O)c(O)c(OC(=O)c2cc(O)c(O)c(O)c2)c1)c1cc(O)c(O)c(OC(=O)c2cc(O)c(O)c(O)c2)c1`, the molecule was called inactive.

Regarding `Cn1cnc([N+](=O)[O-])c1Sc1ncnc2nc[nH]c12`, the molecule was classed as inactive.

Regarding `CCCN(C1CCN(C(=O)C2CCNCC2)CC1)[C@@H]1CCc2ccc(OC)cc2C1`, the molecule was called inactive.

For the molecule `C[C@](N)(Cc1ccc(O)c(O)c1)C(=O)O`, the result was inactive.

Take `CC(C)=CCC/C(C)=C\CO`: the molecule was classed as inactive.

`CCCCC(CC)COC(=O)c1ccc(C(=O)OCC(CC)CCCC)cc1` (stereo not drawn): the result was inactive.

Take `CN(C)c1ccc(N=NS(=O)(=O)O)cc1`: the outcome was inactive.

For `CCN(C(=O)c1cc(C)cc(OC[C@H](C)Nc2ccncc2)c1)C(C)C`, the outcome was inactive.

For `CCCCC(CC)COC(=O)CCCCCCCCC(=O)OCC(CC)CCCC` (stereo not drawn), the molecule was called inactive.

Consider `O=c1n(CC2CO2)c(=O)n(CC2CO2)c(=O)n1CC1CO1` (stereo not drawn), for which the call was inactive.

As to `CNS(=O)(=O)c1cc(C(=O)N2CCC(CCN3C4CCC3CC(n3c(C)nc5ccccc53)C4)(c3cccc(F)c3)CC2)c(Cl)cc1F` (stereo not drawn), the molecule was called inactive.

On to `CC(C)(O)c1coc(S(=O)(=O)NC(=O)Nc2c3c(cc4c2CCC4)CCC3)c1`, for which the call was inactive.

As for `COC(=O)c1ccccc1O`, the call was inactive.

With `CCCCCCCCO`, the molecule was called inactive.

Turning to `O=C1OC(=O)C2C3C=CC(C3)C12` (stereo not drawn), the call was inactive.

Turning to `CC[C@H]1CC[C@H](NCc2cc3c(cc2OC)[C@H]2C[C@H]2C(=O)N3C)[C@H](c2ccccc2)N1`, the outcome was inactive.

Regarding `CC/C(=C\C(=N/O)C(N)=O)C(C)[N+](=O)[O-]` (stereo not drawn), the call was inactive.

In another assay the target is Luciferin 4-monooxygenase (Photinus pyralis) (UniProt P08659). Nature of the assay: CCTE_Simmons_QuantiLum_inhib_2: CCTE's Firefly Luciferase Inhibition Assay, Simmons Lab (AID 2283767).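 On AC50: potency for inhibitors that lower luciferase luminescence relative to DMSO.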 An outline of the steps:
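Cell-free recombinant firefly luciferase (5 ng/well) in 200mM potassium phosphate with 1 mg/ml BSA, 30 min at 37C with 8 concentrations from 5 nM to 87.5 uM [final], 0.5% DMSO. Luminescence read after D-luciferin (150uM)/dATP (147uM) reagent injection, pH 7.8; triplicates.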
In the case of `CCOC(=O)c1ccc(C2CCC(NC[C@H](O)COc3ccc(O)c(NS(C)(=O)=O)c3)CC2)cc1` (stereo partly drawn), the molecule was called inactive.

`NC(=O)NO`: the result was inactive.

With `O=C(CCCCCCCCc1cccnc1)N1CCC(C=C(c2ccccc2)c2ccccc2)CC1`, the molecule was classed as inactive.

For `Cc1[nH]cnc1C[C@H]1CCc2c(C)c3ccccc3n2C1=O`, the result was inactive.

For `CCCCCCc1ccc(O)cc1O`, the molecule was called inactive.

Turning to `O=C(OC[C@H]1O[C@@H](OC(=O)c2cc(O)c(O)c(OC(=O)c3cc(O)c(O)c(O)c3)c2)[C@H](OC(=O)c2cc(O)c(O)c(OC(=O)c3cc(O)c(O)c(O)c3)c2)[C@@H](OC(=O)c2cc(O)c(O)c(OC(=O)c3cc(O)c(O)c(O)c3)c2)[C@@H]1OC(=O)c1cc(O)c(O)c(OC(=O)c2cc(O)c(O)c(O)c2)c1)c1cc(O)c(O)c(OC(=O)c2cc(O)c(O)c(O)c2)c1`, the half-maximal activity concentration (AC50) was 21.6 µM (active).

Turning to `Cn1cnc([N+](=O)[O-])c1Sc1ncnc2nc[nH]c12`, the molecule was called inactive.

For `CCCN(C1CCN(C(=O)C2CCNCC2)CC1)[C@@H]1CCc2ccc(OC)cc2C1`, the result was inactive.

`C[C@](N)(Cc1ccc(O)c(O)c1)C(=O)O`: the half-maximal activity concentration (AC50) was 53.8 µM (active).

Consider `CC(C)=CCC/C(C)=C\CO`, for which the outcome was inactive.

Consider `CN(C)c1ccc(N=NS(=O)(=O)O)cc1`, for which the molecule was called inactive.

In the case of `O=c1n(CC2CO2)c(=O)n(CC2CO2)c(=O)n1CC1CO1` (stereo not drawn), the molecule was called inactive.

For the molecule `CC(C)(O)c1coc(S(=O)(=O)NC(=O)Nc2c3c(cc4c2CCC4)CCC3)c1`, the call was inactive.

For the molecule `CC/C(=C\C(=N/O)C(N)=O)C(C)[N+](=O)[O-]` (stereo not drawn), the call was inactive.

(Values after PubChem BioAssay (EPA / NIEHS).)
